Screening results: PubChem, National Center for Advancing Translational Sciences (NCATS)
BAZ2B block: blocks human BAZ2B. AlphaScreen BAZ2B-H3K14Ac peptide displacement. Potency, µM (titrated, usually from 114 µM), inactives show at the highest dose activity change, negative = inhibition, most hits filed as inhibitors. 4.4% of 360,000 active. AID 504333; note: potency is the fitted concentration of half-maximal effect; % is set by controls: 0 for no effect and ±100 for the full control effect; nearly all actives have a fitted effect of over 60% in size
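Inhibition is scored as reduced AlphaScreen emission. The BAZ2B/b-H3(5-23)K14Ac complex (50 nM each) in PBS pH 7.4, 0.01% Tween-20 meets compound (up to 110 uM) for 30 min at RT before bead addition.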
HP1b chromo inh: blocks HP1-beta chromodomain binding to methylated histone tails | 0.56% of 390,000 active | P83916 | AlphaScreen HP1-beta / biotin-H3K9me3 peptide binding | Potency, µM (titrated, usually from 114 µM), without a hit: at the highest dose activity change, negative = inhibition, usual class: inhibitors; note: potency is the fitted concentration of half-maximal effect; nearly all actives have a fitted effect of over 70% in size
Target sequence (P83916 whole entry, looked up): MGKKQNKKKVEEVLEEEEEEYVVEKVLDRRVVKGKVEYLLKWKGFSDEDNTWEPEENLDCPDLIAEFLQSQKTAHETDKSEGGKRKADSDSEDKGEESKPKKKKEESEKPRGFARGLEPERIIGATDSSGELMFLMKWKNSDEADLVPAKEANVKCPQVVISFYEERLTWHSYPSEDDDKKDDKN
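HP1-beta protein (50 nM final) preincubated 30 min at room temperature with biotinylated H3(1-18)K9me3 peptide (50 nM) in PBS pH 7.4, 0.01% Tween-20, then compound added for 30 min. AlphaScreen streptavidin donor/nickel chelate acceptor beads (10 ug/mL final), 30 min dark, luminescence read.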
PI5P4K alpha inh: inhibitors of human PI5P4K alpha. 1.2% of 330,000 active. PI5P4Kalpha enzyme, ADP-Glo luminescence, 60 min; active compounds read low. max response, %. P48426; active = max response of -50% or lower; inconclusive = between -30% and -50%; inactive = -30% or higher; note: value at the top dose of about 77 µM; % is set by controls: 0 for no effect and ±100 for the full control effect
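PI5P4Kalpha ADP-Glo assay; 5 microM ATP final; 60 min RT reaction; HEPES pH 7.4/EGTA/CHAPS, 5% DMSO; controls lacking substrate or enzyme; luminescent end-point.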
PLK1 PBD inh: PLK1 (human) polo-box domain binding inhibition; Potency, µM, for the others: max response, negative = inhibition, hits mostly inhibitors; 2.8% of 360,000 active; P53350; Plk1 PBD binding of FITC phosphopeptide, fluorescence polarization; note: potency is the fitted concentration of half-maximal effect; series mostly up to about 57 µM; % is set by controls: 0 for no effect and ±100 for the full control effect; nearly all actives have a fitted effect of over 65% in size
G9a inh: blocks human histone lysine methyltransferase G9a | Q96KQ7 | G9a H3K9 monomethylation, AlphaScreen, 2 h | Potency, µM (top dose mostly 102 µM), for the others: at the highest dose activity, negative = inhibition, actives largely listed as inhibitors | 8.8% of 350,000 active | AID 504332; note: potency is the fitted concentration of half-maximal effect; % is set by controls: 0 for no effect and ±100 for the full control effect; nearly all actives have a fitted effect of over 75% in size
Target sequence (Q96KQ7 913-1193 limits assumed): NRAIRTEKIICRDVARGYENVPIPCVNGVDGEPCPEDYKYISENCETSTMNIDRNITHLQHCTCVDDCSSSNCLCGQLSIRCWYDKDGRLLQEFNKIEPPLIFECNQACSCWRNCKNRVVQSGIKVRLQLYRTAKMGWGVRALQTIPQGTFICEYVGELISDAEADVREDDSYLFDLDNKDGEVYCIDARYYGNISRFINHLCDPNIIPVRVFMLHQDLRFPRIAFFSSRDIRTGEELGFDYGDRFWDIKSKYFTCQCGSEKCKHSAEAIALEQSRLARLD
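Signal arises when biotinylated H3K9 peptide, once monomethylated, bridges streptavidin donor and antibody-captured acceptor beads. Enzyme at 20 nM was preincubated 15 min with test compounds; peptide 500 nM and SAM 20 uM then reacted for 2 h.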
JMJD2A Tudor: inhibitors of human JMJD2A Tudor domain; AID 504339; Potency, µM (series often up to 114 µM), without a hit: at the highest dose activity change, negative = inhibition, usual class: inhibitors; O75164; 4.4% of 390,000 active; AlphaScreen JMJD2A-Tudor / H3K4me3 peptide binding; note: potency is the fitted concentration of half-maximal effect; % is set by controls: 0 for no effect and ±100 for the full control effect; nearly all actives have a fitted effect of over 50% in size
The depositor's hits bear a star; ? = inconclusive; · = no result given; [ ] = another dose, or the depositor's remark. Sampled rows, rich in hits. Any-hit rate of the full collection: about 12%. Unless noted, calls come from the whole dose curve; as a rule, active = well fitted curve in the direction sought with a large enough effect; inconclusive = small, poorly fitted or top-dose-only effect, or another doubt; inactive = no such curve, though single readings can be large; an effect the other way counts as inactive or inconclusive.

SMILES	BAZ2B block	HP1b chromo inh	PI5P4K alpha inh	PLK1 PBD inh	G9a inh	JMJD2A Tudor
CC(=O)C1=C(C)OC(N)=C(C#N)C1c1cc2cccc(C)c2nc1Cl (centres undefined)	4.6%[57.1 µM]	37.5%	·	-14.3%	?	-19.4%
CCc1ccccc1N1C(=O)C(Cl)=C(N2CCOCC2)C1=O	-4.1%	82.9%	2.0	-11.5%	7.6%[0.501 µM]	7.1%
COc1cc(/C=N/n2c(-c3cc(C)[nH]n3)n[nH]c2=S)cc(OC)c1OC	-32.4%	-21.9%	-13.7	-7.7%	2.51µM*	1.41µM*
CN1C(=O)Cc2cc(S(=O)(=O)Nc3ccc(N4CCOCC4)cc3)ccc21	-19.8%	7.5%	-0.7	-0.3%	79.4µM*	-15.8%
CC(C)c1ccc(NC2CCCN(C(=O)CCc3cn[nH]c3)C2)cc1 (centres undefined)	-21.1%	24.6%	-2.8	1.6%	?	-22.2%
CCCCC1OC23CCCCC2C(C#N)(C#N)C1(C#N)C(=N)O3 (centres undefined)	?	23.5%	-6.7	-7.1%	-29.2%[59 µM]	-13.7%
C#CCOCCOCCOCCNc1nc(N2CCOCC2)nc(N2CCN(C(=O)Cn3cc(CCCN=C(N)N)nn3)CC2)n1	-1.9%	30.3%	3.7	-5.8%	?	-4.2%
Cc1ccc(S(=O)(=O)N2CCOCC2)cc1-c1n[nH]c(=S)n1-c1ccccc1	10.1%	36.8%	0.9	-6.3%	-7.5%[12.7 µM]	6.31µM*
COc1ccc(S(=O)(=O)NC2(C(F)(F)F)NC(=O)N(CCc3ccccc3)C2=O)cc1 (centres undefined)	-12.7%	34.7%	6.0	-8.1%	44.7µM*	0.4%
COc1cc(/C=C2\C(=N)N3N=C(S(C)(=O)=O)SC3=NC2=O)ccc1OS(=O)(=O)c1ccccc1	50.1µM*	·	·	·	·	·
Cc1ccc(O)c(NC(=O)C2CCCN2C(=O)OCc2ccccc2)c1 (centres undefined)	-27.8%	28.8%	-2.3	0.7%	3.2%	-18.0%
O=C(Nc1sc2c(c1C(=O)O)CCC2)c1ccccc1	79.4µM*	-22.0%	?	?	?	?
COc1ccc(/C=N/NC(=O)COc2ccc3ccccc3c2)c(C(=O)O)c1OC	-11.2%	19.6%	-18.4	26.7µM*	-5.6%[59 µM]	50.1µM*
O=c1[nH]c(C2CCN(S(=O)(=O)/C=C/c3ccccc3)CC2)nc2c1nnn2Cc1ccccc1	-3.7%	10.8%	-8.7	-7.5%	9.1%	-22.1%
COc1ccccc1CNC(=O)/C=C/c1ccc(Br)o1	?	24.9%	-8.0	-14.1%	28.2µM*	-16.1%
Cc1cc2cc(CN(CCCN3CCOCC3)C(=O)NC3CCCCC3)c(=O)[nH]c2cc1C	7.4%	10.1%	·	-2.4%	14.1µM*	-20.9%
Cc1ccc(NC(=S)N2CCC(NC(=O)c3cccc(F)c3)CC2)cc1	-38.8%	8.9%	-0.7	-5.0%	17.5%	-22.5%
CCN(C(=O)CSc1nc2ccccc2n1CC(=O)N1CCCC(C)C1)c1ccccc1 (centres undefined)	-4.8%	44.4%	·	·	18.7%[59 µM]	-23.8%
COC(=O)c1ccccc1NC(=O)C(C)Oc1ccccc1 (centres undefined)	111.4%	86.0%	?	2.99µM*	68.0%[59 µM]	?
Cc1ccc(C(=O)NC(=S)NCc2ccco2)cc1	?	-13.7%	?	?	44.7µM*	?
CC(=O)Nc1cccc(-c2nnc(-c3ccccc3)o2)c1	8.7%	25.5%	6.6	-9.1%	8.1%[12.7 µM]	-20.5%[57.1 µM]
COCCCNc1nc2c(c(=O)[nH]c(=O)n2C)n1CC(O)COc1ccccc1 (centres undefined)	6.7%	15.5%	·	-4.0%	-17.0%	-6.7%
O=C(NNC(=S)Nc1ccc(Cl)cc1)c1ccccc1	0.7%	1.5%	4.2	-25.9%	35.5µM*	-16.3%
Nc1ccc2nc(-c3cccc(-c4nc5ccc(N)cc5[nH]4)n3)[nH]c2c1	25.1µM*	?	?	-1.3%	11.2µM*	44.7µM*
CCN1C(=O)CCN(C2CCCC2)c2nc(Nc3ccc(C(=O)NC4CCN(C)CC4)cc3OC)ncc21	·	37.5%	-4.3	-23.2%	·	?
SMILES	BAZ2B block	HP1b chromo inh	PI5P4K alpha inh	PLK1 PBD inh	G9a inh	JMJD2A Tudor
CCOc1ccc2cc(-c3nnc(Nc4ccccc4F)s3)c(=O)oc2c1	3.7%	16.1%	·	·	20.5%[59 µM]	-13.4%
CN(CCCNC(=O)c1cc2c(Cl)nc3ccccc3c2s1)Cc1ccccc1	?	8.5%	7.4	-6.8%	?	?
Nc1ncn(C2O[C@H](CO)[C@@H](O)[C@H]2O)c(=O)n1 (some centres undefined)	43.8%	·	·	·	11.0%[59 µM]	·
CCc1ccccc1N(CC)C(=O)Cn1nc(Cc2ccncc2)c2ccccc2c1=O	-15.6%	33.8%	·	·	-27.5%[59 µM]	-21.9%
N#Cc1ccc2c(=O)n(-c3ccccc3)sc2c1	·	·	-85.1*	2.99µM*	·	·
CCOC(=O)C1CCCN(S(=O)(=O)c2cc3c4c(c2)CC(=O)N4CCC3)C1 (centres undefined)	-17.1%	22.9%	·	·	2.7%[59 µM]	-1.9%
CCn1c(SCC(=O)Nc2ccc3c(c2)c2ccccc2n3CC)nnc1-c1ccco1	10.0%	15.8µM*	·	26.7µM*	9.6%[12.7 µM]	28.2µM*
O=C(Nc1cc(Cl)ccc1Cl)c1cc([N+](=O)[O-])cc(Br)c1O	·	-23.2%	·	·	·	56.2µM*
O=c1oc(-c2ccc([N+](=O)[O-])cc2)nc2ccccc12	-7.2%	12.5%	0.0	1.2%	-3.2%	-18.4%
CC(N)(C(=O)O)c1cccc(CC(=O)O)c1 (centres undefined)	·	·	·	·	19.0%[59 µM]	·
Cc1ccc(S(=O)(=O)N(Cc2ccccc2)c2ccccc2C(=O)NCc2ccco2)cc1	?	8.6%	·	-24.2%	50.1µM*	?
CCN(CC)S(=O)(=O)c1ccc(C)c(NC(=S)N2CCN(c3ccccn3)CC2)c1	-17.5%	-9.3%	-3.5	29.9µM*	31.6µM*	-26.6%
Fc1ccc(-[n+]2nc(Nc3ccccc3)sc2-c2c3ccccc3cc3ccccc23)cc1	5.01µM*	?	-62.8*	-6.9%	11.2µM*	15.8µM*
CCNc1nc(NCC)n2c(SCC(=O)Nc3ccccc3OC(F)F)nnc2n1	·	17.8%	10.4	-11.4%	·	-17.4%
CC1CCN(C(=O)Cn2c(=O)n(CCCCCC(=O)NCc3ccccc3Cl)c(=O)c3sccc32)CC1	-1.7%	33.6%	·	·	20.4%[59 µM]	-18.1%
O=C(NCCc1csc(-c2ccccc2)n1)c1ccco1	2.5%	-4.3%	-12.7	10.6µM*	1.6%	-7.4%[11.4 µM]
CC1CCN(S(=O)(=O)c2cc(C(=O)NCc3ccc(F)cc3)n(C)c2)CC1	-2.7%	22.0%[57 µM]	·	·	13.0%[59 µM]	-18.8%
O=C(CN1C(=O)/C(=C/c2cccc(Br)c2)SC1=S)NCCCN1CCOCC1	?	?	-13.9	?	·	?
C=CCc1c(C)nc(C)nc1N/N=C/c1ccccc1O	50.1µM*	14.1%	-2.8	4.9%	-11.9%[12.7 µM]	?
CCC1CCCCN1c1nc(-c2ccncc2)nc2ccccc12 (centres undefined)	1.9%	39.4%	·	-6.0%	13.7%	-7.9%
C/C(=N\Nc1nc(C(C)(C)C)cs1)c1ccccc1	?	1.8%	11.1	-8.5%	70.8µM*	?
O=Cc1ccccc1OCc1ccc2c(c1)OCO2	62.2%	75.5%	-29.8	-17.3%	·	26.8%
